Source: PubChem BioAssay
HT1080 IDH1KD tx: toxicity to HT-1080 IDH1 knockdown cells (counter line); HT-1080 IDH1 knockdown viability, ATP luminescence, 48 h; Potency, µM (series often up to 46.1 µM), for the others: top-dose activity, negative = toxicity, most hits filed as cytotoxic; 2% of 360,000 active;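 note: 0% = DMSO wells and -100% = cell-free medium wells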
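Luminescent ATP read-out (CellTiter-Glo, 10 min at room temperature) after 48 h compound exposure at 37 °C gave viability of IDH1-knockdown HT-1080 cells. Activity was normalised to DMSO and cell-free wells, then fitted as concentration-response curves.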
TGFb inhibitor: TGF-b pathway inhibition; Potency, µM (series often up to 46.1 µM), without a hit: top-dose activity, negative = inhibition, actives largely listed as inhibitors; HepG2 CAGA-GFP TGF-b/SMAD3 reporter, GFP fluorescence, 18 h; TGF-beta stimulated, 500 pg/mL final; 1.2% of 410,000 active; AID 588855; note: % is set by controls: 0 for no effect and ±100 for the full control effect; nearly all actives have a fitted effect of over 65% in size
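HEPG2 CAGA-GFP, 1000 cells/well; 2 h settle, 37 C; cpd via pin tool; TGF-b 500 pg/mL final; 18 h, 37 C; GFP imaging ex488/em500-530; %Activity normalised to -TGF-b and +DMSO controls; CRC fit, curve class.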
HepG2 viability: HepG2 cytotoxicity, counter-screen for TGF-b inhibitors | HepG2 CAGA-GFP viability, ATP luminescence, 18 h | Potency, µM (series often up to 46.1 µM), without a hit: at the top dose activity change, negative = cytotoxicity, most hits filed as cytotoxic | 0.76% of 410,000 active
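CellTiter-Glo luminescence gave cytotoxicity after 18 hours at 37 degrees C. The cells were HepG2 CAGA-GFP in 1% FBS DMEM, stimulated with 500 pg/mL TGF-beta after compound addition. %Activity was normalised to no-cell wells (complete cell-killing) and DMSO (no toxicity), and curves were fitted and classified.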
HT1080-NT tox: kills 2HG-producing HT-1080-NT fibrosarcoma cells; AID 686970; 1.6% of 360,000 active; HT-1080-NT fibrosarcoma viability, CellTiter-Glo ATP luminescence, 48 h; Potency, µM (titrated, usually from 46.1 µM), without a hit: at the top dose activity, negative = less viability, hits mostly cytotoxic;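 note: NT is the 2HG producing partner of a matched IDH1 knockdown line; 0% = DMSO-treated cells and -100% = media-only wells without cells; nearly all actives have a fitted effect of over 55% in size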
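Compounds were tested in concentration-response format on HT-1080-NT cells for 48 hours at 37 degrees C. Cell viability came from CellTiter-Glo luminescence; curves were classified by r2, response magnitude and activity.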
TDP1 cell CPT: growth inhibition of DT40 Tdp1-/-;hTDP1 cells with camptothecin (screen for TDP1 inhibitors). chicken DT40 Tdp1-/-;hTDP1 cells + 20 nM CPT, ATP luminescence, 48 h. Potency, µM (top dose mostly 46.2 µM), inactives show top-dose activity change, negative = growth inhibition, hits mostly inhibitors. 12% of 420,000 active. AID 686979; note: % is set by controls: 0 for no effect and ±100 for the full control effect; nearly all actives have a fitted effect of over 55% in size
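Chicken DT40 Tdp1-/- cells stably complemented with human TDP1 were seeded at 400 cells/well in medium containing 20 nM camptothecin, exposed to pin-transferred compounds, and grown at 37 °C for at least 48 hr. Viability was read as ATP luminescence.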
DT40 TDP1 no CPT: qHTS for Inhibitors of human tyrosyl-DNA phosphodiesterase 1 (TDP1): qHTS in cells in absence of CPT; AID 686978, 2013; Potency, µM (highest dose often 46.2 µM), for inactives: top-dose activity change, negative = growth inhibition, usual class: inhibitors; DT40 Tdp1-/- hTDP1 cells, no CPT, ATP luminescence, 48 h; 15% of 420,000 active; note: % is set by controls: 0 for no effect and ±100 for the full control effect; nearly all actives have a fitted effect of over 55% in size
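Camptothecin absent (DMSO only). Human TDP1-complemented DT40 knockout cells, 400 cells/well, 37 °C for minimum 48 hr; ATP measured via CellTiter-Glo, 30 min dark incubation, luminescence.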
* hit, by the source's call; ? = inconclusive; nt = no result shown; [ ] = remark or other dose. Rows were chosen to be rich in hits. Some 17% of all compounds tested hit in one or more screens of this group. Calls come from the whole dose curve; as a rule, active = well fitted curve in the direction sought with a large enough effect; inconclusive = small, poorly fitted or top-dose-only effect, or another doubt; inactive = no such curve, though single readings can be large; an effect the other way counts as inactive or inconclusive. Potency is the fitted concentration of half-maximal effect.

SMILES	HT1080 IDH1KD tx	TGFb inhibitor	HepG2 viability	HT1080-NT tox	TDP1 cell CPT	DT40 TDP1 no CPT
Cn1c(=O)c2c(nc(CN3CCN(c4ccccc4)CC3)n2CCc2ccccc2)n(C)c1=O	-3%	16%	11%	-1%	23µM*	23µM*
COc1ccccc1-c1nnc(-c2ccc(C)cc2)o1	-2%	6%	-62%	1%	-10%	?
CCc1cc2c(=O)oc(-c3ccc(Br)cc3)nc2s1	14%	-10%	-5%	6%	-15%	-1%
Cc1ccc(-c2cc(C(=O)N3CC(C)CC(C)C3)c3ccccc3n2)o1 (configuration not stated)	?	-8%	-11%	-12%	?	18µM*
COCCn1c(C)cc(C(=O)CSc2nc(C)c(C)c(C)n2)c1C	10%	-5%	-1%	8%	29µM*	23µM*
N=C(N)n1cccn1	nt	nt	nt	nt	-2%	-1%
O=C(Nc1ccc(Cl)cc1)N1N=CCC1c1ccccc1 (configuration not stated)	-4%	12%	11%	-5%	18%	-17%
Cc1noc(C)c1COc1ccccc1C(=O)NCc1ccco1	-1%	4%	1%	1%	3%	0%
Cc1ccc(-c2csc(NC(=O)C3CC(=O)N(c4ccc5c(c4)OCCO5)C3)n2)o1 (configuration not stated)	nt	?	-37%	nt	?	?
COc1ccc(-n2c(-c3ccc(C(C)(C)C)cc3)n[nH]c2=S)c(OC)c1	-8%	-10%	-20%	-4%	16µM*	23µM*
O=C(COc1coc(CN2CCc3ccccc3C2)cc1=O)Nc1cccc([N+](=O)[O-])c1	2%	6%	-5%	11%	1%	-25%
Nc1ccccc1Nc1cc(-c2ccccc2)nn1-c1ccccc1	-12%	?	-16%	-5%	23µM*	21µM*
CN1c2cc(Cl)ccc2-c2nc(SCC(=O)Nc3ccc(F)cc3F)ncc2S1(=O)=O	nt	-2%	-18%	nt	23µM*	16µM*
COc1cc(-c2cc3n(C)c(C)c(CCC(=O)NC4CCC(C)CC4)c(=O)n3n2)cc(OC)c1OC (configuration not stated)	nt	3%	-11%	nt	15µM*	13µM*
COC(=O)c1cccc(NC(=O)c2cc3sccc3n2C)c1	4%	-1%	-7%	3%	?	21µM*
COc1ccc(-c2cn3c(n2)sc2cc(C(=O)NC4CCCCCC4)ccc23)cc1	nt	-3%	2%	nt	?	7.3µM*
COc1ccc(CN2C(=O)c3ccccc3C2=O)cc1C(=O)N(C)CC(=O)Nc1ccc(F)cc1	4%	0%	10%	-2%	-4%	-10%
CCOC(=O)[C@]12CCCC=C1N(Cc1cccc3ccccc13)C(=O)[C@H](CC(=O)NCCCCc1ccccc1)C2	-12%	nt	nt	-25%	?	?
COc1ccc(CNC(=O)C(=O)NCCC2CCCCN2S(=O)(=O)c2ccc(C)cc2)cc1 (configuration not stated)	0%	-7%	7%	-7%	16µM*	26µM*
N#Cc1sc2nc(C3CC3)cc(-c3ccc(Cl)cc3)c2c1N	-24%	-13%	-10%	-22%	16µM*	?
CC1Cc2cc(/C=C3/SC(N4CCC(C(N)=O)CC4)=NC3=O)ccc2O1 (configuration not stated)	?	11%	-1%	?	15µM*	18µM*
COCCN(C(=O)COC(=O)CCC(=O)c1cccs1)c1c(N)n(Cc2ccccc2)c(=O)[nH]c1=O	0%	-5%	-10%	-2%	-19%	-8%
